Data as given in PubChem BioAssay.
Values without a mark were called inactive. For some of these results: Measured potencies and affinities stand elsewhere. The source made the active and inactive calls. Unless noted, the rule behind the calls is not given here.

What was measured:
[1] = antimalarial activity against Dd2 strain (AID 2302;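 active = growth inhibition above 50% at the single 2 µM test dose, taken to imply half-maximal potency below 2 µM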;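 note: 0% = DMSO untreated growth and 100% = chloroquine plus artemisinin killed control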); conditions: P. falciparum Dd2 in RBCs, LDH growth readout, 72 h; at 2 µM; hits give high values
[2] = human hepatoma cell viability loss – ATP luminescence, cytotoxicity control for P. falciparum antimalarial project, primary screen (AID 2303;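 active = inhibition above 50%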;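 note: 0% = DMSO wells and 100% = digitonin-killed cells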); conditions: HepG2 viability, 24-48 h, at 10 µM, hits give high values
[3] = target: L-lactate dehydrogenase (Plasmodium falciparum (isolate CDC / Honduras)) (UniProt Q27743); experiment: PfLDH activity inhibition – cell lysate, 3D7 strain, counter-screen for P. falciparum growth inhibition project (AID 2304);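 note: 0% = vehicle and 100% = reference inhibitor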; conditions: P. falciparum 3D7 crude extract, LDH APAD/NBT absorbance; at 2 µM; hits give high values
[4] = inhibition of 3D7 malaria parasite growth – strain 3D7 (AID 2306);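 note: 0% = DMSO wells and 100% = chloroquine plus artemisinin control wells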; conditions: P. falciparum 3D7 erythrocytic growth, LDH absorbance, 72 h; at 2 µM; hits give high values
[5] = target: Calcium-dependent protein kinase 1 (Plasmodium falciparum (isolate 3D7)) (UniProt P62344); experiment: PfCDPK1 kinase inhibitors, biochemical, TCAMS library (AID 1159585; cut-off not given, nearly all actives have IC50 up to about 0.98 µM;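 note: inhibitors leave more ATP so luminescence rises with inhibition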); conditions: recombinant PfCDPK1, Kinase-Glo ATP depletion luminescence
[6] = target: Plasmodium falciparum protein kinase 6 (PK6, PF3D7_1337100) (UniProt Q8IDW1); experiment: PfPK6 kinase inhibitors, biochemical, TCAMS library (AID 1159586); conditions: recombinant PfPK6, Kinase-Glo ATP depletion luminescence
[7] = target: Protein kinase 7 (PK7), Plasmodium falciparum 3D7 (PF3D7_0213400) (UniProt Q7YTF7); experiment: inhibition of Plasmodium PK7 catalytic activity – biochemical, TCAMS antimalarial set, Kinase-Glo luminescence (AID 1159587); conditions: recombinant PfPK7, Kinase-Glo ATP depletion luminescence
[8] = target: Calcium-dependent protein kinase 4 (Plasmodium falciparum (isolate 3D7)) (UniProt Q8IBS5); experiment: PfCDPK4 kinase inhibitors, biochemical, TCAMS library (AID 1159588; cut-off not given, nearly all actives have IC50 up to about 0.91 µM); conditions: recombinant PfCDPK4, Kinase-Glo ATP depletion luminescence
Sequence of Calcium-dependent protein kinase 4 (Plasmodium falciparum (isolate 3D7)) (Q8IBS5 whole entry, looked up): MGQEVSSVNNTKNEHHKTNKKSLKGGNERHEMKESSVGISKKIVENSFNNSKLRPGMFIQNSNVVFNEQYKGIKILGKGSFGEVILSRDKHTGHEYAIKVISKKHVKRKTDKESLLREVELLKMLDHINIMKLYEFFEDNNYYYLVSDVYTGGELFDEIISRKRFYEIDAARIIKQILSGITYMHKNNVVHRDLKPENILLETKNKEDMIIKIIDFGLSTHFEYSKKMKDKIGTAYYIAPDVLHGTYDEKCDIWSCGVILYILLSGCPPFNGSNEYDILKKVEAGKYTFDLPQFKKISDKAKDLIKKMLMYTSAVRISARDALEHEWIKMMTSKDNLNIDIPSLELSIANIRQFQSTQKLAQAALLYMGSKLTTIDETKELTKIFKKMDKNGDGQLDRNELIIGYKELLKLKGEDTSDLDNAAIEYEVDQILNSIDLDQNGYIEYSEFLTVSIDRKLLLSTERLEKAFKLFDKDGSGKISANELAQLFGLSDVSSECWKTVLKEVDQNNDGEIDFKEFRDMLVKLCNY

Sequence of L-lactate dehydrogenase (Plasmodium falciparum (isolate CDC / Honduras)) (Q27743 whole entry, looked up): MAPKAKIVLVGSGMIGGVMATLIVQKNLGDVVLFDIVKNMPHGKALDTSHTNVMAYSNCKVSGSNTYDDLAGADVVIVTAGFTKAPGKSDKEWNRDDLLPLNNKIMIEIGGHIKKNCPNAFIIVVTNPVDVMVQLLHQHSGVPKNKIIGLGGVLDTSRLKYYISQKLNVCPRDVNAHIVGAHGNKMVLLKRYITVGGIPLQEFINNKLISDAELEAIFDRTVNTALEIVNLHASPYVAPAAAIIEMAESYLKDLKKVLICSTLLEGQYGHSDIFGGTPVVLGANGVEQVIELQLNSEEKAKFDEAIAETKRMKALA
Sequence of Protein kinase 7 (PK7), Plasmodium falciparum 3D7 (PF3D7_0213400) (Q7YTF7 1-343): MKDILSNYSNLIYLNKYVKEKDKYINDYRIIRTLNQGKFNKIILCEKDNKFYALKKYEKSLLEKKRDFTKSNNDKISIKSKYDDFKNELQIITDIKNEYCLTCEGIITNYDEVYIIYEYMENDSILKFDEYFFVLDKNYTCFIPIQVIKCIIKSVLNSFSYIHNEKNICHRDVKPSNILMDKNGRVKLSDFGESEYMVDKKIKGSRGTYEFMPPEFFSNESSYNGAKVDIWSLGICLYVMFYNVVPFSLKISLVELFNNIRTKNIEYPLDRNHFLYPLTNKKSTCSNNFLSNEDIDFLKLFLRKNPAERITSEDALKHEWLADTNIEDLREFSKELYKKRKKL
Sequence of Plasmodium falciparum protein kinase 6 (PK6, PF3D7_1337100) (Q8IDW1 1-305): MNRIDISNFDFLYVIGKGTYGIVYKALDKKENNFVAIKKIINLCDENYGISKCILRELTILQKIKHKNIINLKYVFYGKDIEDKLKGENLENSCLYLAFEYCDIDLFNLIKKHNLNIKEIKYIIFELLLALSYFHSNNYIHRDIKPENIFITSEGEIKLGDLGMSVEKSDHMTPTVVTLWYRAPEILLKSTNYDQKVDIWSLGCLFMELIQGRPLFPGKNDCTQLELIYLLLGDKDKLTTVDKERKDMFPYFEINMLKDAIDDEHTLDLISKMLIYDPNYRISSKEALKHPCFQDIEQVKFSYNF
Sequence of Calcium-dependent protein kinase 1 (Plasmodium falciparum (isolate 3D7)) (P62344 whole entry, looked up): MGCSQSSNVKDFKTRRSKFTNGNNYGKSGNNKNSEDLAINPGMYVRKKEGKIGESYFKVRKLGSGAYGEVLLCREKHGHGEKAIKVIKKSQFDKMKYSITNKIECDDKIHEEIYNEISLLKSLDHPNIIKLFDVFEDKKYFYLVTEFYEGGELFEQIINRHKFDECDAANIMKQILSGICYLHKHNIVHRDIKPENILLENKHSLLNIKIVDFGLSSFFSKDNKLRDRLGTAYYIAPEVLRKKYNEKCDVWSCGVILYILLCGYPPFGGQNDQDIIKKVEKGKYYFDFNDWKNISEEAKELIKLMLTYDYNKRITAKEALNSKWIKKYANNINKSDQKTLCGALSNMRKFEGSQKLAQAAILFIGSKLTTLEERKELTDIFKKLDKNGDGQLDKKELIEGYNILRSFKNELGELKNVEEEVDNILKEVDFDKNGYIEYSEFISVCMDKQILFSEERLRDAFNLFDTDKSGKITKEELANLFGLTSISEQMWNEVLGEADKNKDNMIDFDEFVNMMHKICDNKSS

Compound | growth inhibition [1] | inhibition [2] | inhibition [3] [%] | growth inhibition [4] | outcome [5] | outcome [6] | outcome [7] | outcome [8]
CCc1nc2nc(C)cc(Nc3ccc(F)c(Cl)c3)n2n1 | 77% (active) | 2% | -3 | 90% (active) | inactive | inactive | inactive | inactive
NC(N)=NN=CC(=O)Nc1ccc(Cl)c(Cl)c1 | 0% | -14% | 0 | 97% (active) | inactive | inactive | inactive | inactive
Cc1ccccc1C1CCN(C2CCC(NC(=O)/C=C/c3cccc(Cl)c3F)CC2)CC1 (stereo not given) | 37% | 87% (active) | 4 | 101% (active) | inactive | inactive | inactive | inactive
CCCCC(O)c1cc(O)c2c(c1)OC(C)(C)CC2C1=CCN(Cc2ccc3ccccc3c2)CC1 (stereo not given) | 97% (active) | 7% | 3 | 100% (active) | inactive | inactive | inactive | inactive
COc1ccc(COc2c(OC)cc(Cc3cnc(N)nc3N)cc2OC)cc1 | 23% | 5% | 1 | 90% (active) | inactive | inactive | inactive | inactive
CC(C)CNCc1ccc(-c2ccccc2CNC2CCN(Cc3ccccc3)CC2)cc1 | 41% | 28% | -3 | 101% (active) | inactive | inactive | inactive | inactive
Cc1c(F)cc(C(=O)NC2CC2)cc1-c1ccc2c(cnn2S(=O)(=O)c2ccc(C#N)cc2)c1 | 92% (active) | 17% | 0 | 97% (active) | inactive | inactive | inactive | inactive
OC1CCCN(Cc2ccc(-c3cccc(-c4nc5ccc(F)cc5[nH]4)c3)cc2)C1 (stereo not given) | 49% | 28% | -5 | 99% (active) | inactive | inactive | inactive | inactive
NC(N)=NN=CC(=O)Nc1ccc(C(F)(F)F)cc1 | 9% | 5% | 1 | 100% (active) | inactive | inactive | inactive | inactive
CCCCCN1CCC(NC(=O)c2ccc(C(=O)Nc3ccc(C(C)C)cc3)cc2)CC1 | 9% | 41% | -4 | 98% (active) | inactive | inactive | inactive | inactive
CNC(=O)/C=C/c1cc(NC(=O)Nc2ccnc3c(Br)cccc23)ccc1OC | 68% (active) | 12% | 1 | 95% (active) | inactive | inactive | inactive | inactive
COc1ccc2c(NN=Cc3ccccn3)ccnc2c1 | 96% (active) | 14% | -2 | 102% (active) | inactive | inactive | inactive | inactive
N#Cc1ccc2nc(-c3cc(-c4cccc(F)c4)cnc3N)[nH]c2c1 | 93% (active) | 46% | 5 | 100% (active) | inactive | inactive | inactive | inactive
CCN(CC)CC(O)CNc1c2ccc([N+](=O)[O-])cc2nc2cc(OC)c(OC)cc12 (stereo not given) | 100% (active) | 78% (active) | -4 | 100% (active) | inactive | inactive | inactive | inactive
COc1ccc(CN(C)C(=O)CCNS(=O)(=O)c2ccc3c(c2)OCCCO3)cc1F | 94% (active) | 9% | 0 | 96% (active) | inactive | inactive | inactive | inactive
Brc1cccc(Nc2nccc(Nc3ccc(Oc4ccccc4)cc3)n2)c1 | 5% | -6% | -4 | 89% (active) | inactive | inactive | inactive | inactive
CN1CCN(c2cccc(-c3nnc(-c4ccc(OCC(=O)NCc5ccc(C(F)(F)F)cc5)c([N+](=O)[O-])c4)o3)c2)CC1 | 44% | 35% | -4 | 90% (active) | inactive | inactive | inactive | inactive
Fc1ccc2nccc(NN=Cc3ccccc3Cl)c2c1 | 39% | 3% | 0 | 100% (active) | inactive | inactive | inactive | inactive
O=C(Nc1ccc(Br)cc1)N(CCN1CCOCC1)CC(O)COCc1ccc(Cl)c(Cl)c1 (stereo not given) | 52% (active) | 16% | -5 | 94% (active) | inactive | inactive | inactive | inactive
Cc1ccc(Oc2cnn(C)c(=O)c2Nc2cccc(C(=O)NCCc3ccccn3)c2)c(C)c1 | 94% (active) | 0% | -4 | 94% (active) | inactive | inactive | inactive | inactive
